Measured values from PubChem BioAssay (EPA / NIEHS).
The source made the active and inactive calls. The calls were made as follows: active = hit-call score of the fitted dose curve at least 0.9, where 1 is the maximum; inactive = score below 0.9.

The compounds below were run on Cytochrome P450 4A22 (Homo sapiens) (UniProt Q5TCH4) (assay: LTEA_HepaRG_CYP4A22: Life Technologies and Expression Analysis (LTEA) Assay for Cytochrome P450 4A22 (CYP4A22) using HepaRG (AID 2283495)). Conditions: mRNA level, 48 h; actives raise or lower the signal.
Experimental: LTEA_HepaRG is a cell based, multiplexed-readout assay that uses HepaRG, a human liver cell line, with measurements taken at 48 hours after chemical dosing on a 96-well plate.LTEA_HepaRG_CYP4A22 is one of 102 assay component(s) measured in the LTEA HepaRG cell culture assay. It is a marker of NR mediated metabolism.Data from the assay component LTEA_HepaRG_CYP4A22 was analyzed into 1 endpoint. This assay endpoint, LTEA_HepaRG_CYP4A22, was analyzed with bidirectional fitting relative to DMSO as the negative control and baseline of activity. Using a type of inducible reporter, measures of mRNA induction for gain or loss-of-signal activity can be used to understand regulation of transcription factor activity. To generalize the intended target to other relatable targets, this assay endpoint is annotated to the cyp intended target family, where the subfamily is xenobiotic metabolism.
A total of 1060 chemcials from the ToxCast library were tested in eight-point concentration-response experiments. Cell culture and cytotoxicity assays were conducted at Thermo Fisher Scientific's Custom Services facility (Madison, WI). A single lot of human HepaRG cells (Thermo Fisher Scientific, Frederick, MD) was used for the cell culture experiments. 96-well format collagen type I coated plates of human HepaRG cells were prepared using established methods. Briefly, cryopreserved HepaRG cells were thawed, plated at a density of approximately 100,000 cells/well in HepaRG Thaw, Plate, and General Purpose media (HPRG770, Thermo Fisher Scientific), and incubated for 48 hours. 0.5% DMSO was selected as vehicle control to balance the requisite need of DMSO in HepaRG cultures to maintain differentiation (for example, baseline metabolism, proportions of hepatocytes vs. cholangiocytes), while enabling further hepatic receptor pathway activation (for example, PXR and CAR) in response to chemical exposure. 48 hours after plating, the culture medium was replaced with HepaRG Serum-Free Incudtion Media. Cells were exposed to each test chemical in duplicate and maintained in CO2 incubators for another 48 hours. Chemical plates were thawed to room temperature and 200x concentrations of treatment groups were prepared. 8-point conentration-reponse curves were made with the highest exposure at 100 uM, followed by half-log dilutions, all in 0.5% DMSO. Each test plate contained variouse controls, induction positive controls (1mM phenobarbital), cytotoxicity positive controls ([…] aflatoxin B1), vehicle controls (0.5% DMSO), and total lysis controls (0.5% DMSO). Cell morphology images were taken using an Essen IncuCyte FLR automated microscope, with six 96-well plates imaged in about 24 minutes. Images were captured and exported and JPEG files. Spent culture media was transfered to black-well plates for the LDH assay, and remaining media was sorted at -80 C for later use. Cells were treated with RLT buffer and frozen until shipped for gene expression analysis. Total RNA was isolated from the cell suspension in 75 uL of Buffer RLT (Qiagen, Germantown, MD 20874) by Quintiles/Expression Analysis (Durham, NC) using a custom isolation procedure. Total RNA from each plate well was transferred to a preamplification plate. Fluidigm's 96.96 Dynamic ArrayTM (Fluidigm, Amsterdam, the Netherlands) technology was used for gene expression analyses by quantitative reverse transcription polymerase chain reaction (qRT-PCR, performed by Quintiles/Expression Analysis, Durham, NC)89. Standard TaqManTM Assays (Applied Biosystems/ThermoFisher Scientific, Foster City, CA) were used to assess the expression of 93 genes selected based on their selectivity and sensitivity to important hepatic receptors known to be modulated by environmental chemicals; importance in human hepatocyte functionality; and hepatotoxicity. […]

Structure (SMILES) | outcome | AC50
COc1ccc(/C=C/S(=O)(=O)NC(=O)c2ccc(C)cc2Cl)cc1 | inactive | 
Cc1ccc(C)c(O)c1 | inactive | 
CCNc1ccccc1 | inactive | 
O=C(O)c1cc(N=Nc2ccc(S(=O)(=O)Nc3ccccn3)cc2)ccc1O | inactive | 
O=C1OC(=O)C2C3C=CC(C3)C12 (stereo not given) | inactive | 
C1N2CN3CN1CN(C2)C3 | inactive | 
O=C(OC[C@H]1O[C@@H](OC(=O)c2cc(O)c(O)c(OC(=O)c3cc(O)c(O)c(O)c3)c2)[C@H](OC(=O)c2cc(O)c(O)c(OC(=O)c3cc(O)c(O)c(O)c3)c2)[C@@H](OC(=O)c2cc(O)c(O)c(OC(=O)c3cc(O)c(O)c(O)c3)c2)[C@@H]1OC(=O)c1cc(O)c(O)c(OC(=O)c2cc(O)c(O)c(O)c2)c1)c1cc(O)c(O)c(OC(=O)c2cc(O)c(O)c(O)c2)c1 |  | 12.4 µM (active)
Cc1ccc(N)cc1O | inactive | 
C=CC(=C)CCC=C(C)C | inactive | 
CCc1cc(SCc2sc(-c3ccc(C(F)(F)F)cc3)nc2CN2CCN(c3ccc(OC)cc3)CC2)ccc1OCC(=O)O |  | 8.62 µM (active)
Cn1c(=O)c2c(ncn2C)n(C)c1=O | inactive | 
O=C(NS(=O)(=O)/C=C/c1ccccc1)c1ccc(F)cc1Cl | inactive | 
Cn1c(=O)cc(Oc2ccc(F)cc2F)c2cnc(NCC(C)(C)O)nc21 | inactive | 
CC(C)=CCCC(C)CCO (stereo not given) | inactive | 
O=c1n(CC2CO2)c(=O)n(CC2CO2)c(=O)n1CC1CO1 (stereo not given) | inactive | 
CCCCC(CC)COC(=O)CCCCCCCCC(=O)OCC(CC)CCCC (stereo not given) | inactive | 
CNS(=O)(=O)c1cc(C(=O)N2CCC(CCN3C4CCC3CC(n3c(C)nc5ccccc53)C4)(c3cccc(F)c3)CC2)c(Cl)cc1F (stereo not given) |  | 22.7 µM (active)
O=C(O)CCN(C1(C(=O)NO)CCCC1)S(=O)(=O)c1ccc(Oc2ccc(F)cc2)cc1 | inactive | 
COc1ccc2sc(C(=O)Nc3nnn[nH]3)c(OC(C)C)c2c1 |  | 1.17 µM (active)
COC(=O)c1ccccc1O | inactive | 

Structure (SMILES) | outcome | AC50
CCOC(=O)COc1ccc2c(c1)CC(NCC(O)c1cccc(Cl)c1)CC2 (stereo not given) | inactive | 
Cc1[nH]cnc1C[C@H]1CCc2c(C)c3ccccc3n2C1=O |  | 18.9 µM (active)
O=C(O)c1cccc(N(Cc2cccnc2)c2ccc(OC(F)F)c(OC(F)F)c2)c1 | inactive | 
O=C1CCCCCN1 | inactive | 
CCCCCCCCO | inactive | 
Cn1cnc([N+](=O)[O-])c1Sc1ncnc2nc[nH]c12 |  | 0.238 µM (active)
CCN(C(=O)c1cc(C)cc(OC[C@H](C)Nc2ccncc2)c1)C(C)C |  | 33.8 µM (active)
CCCCC(CC)COC(=O)c1ccc(C(=O)OCC(CC)CCCC)cc1 (stereo not given) | inactive | 
COCCOCCOCCOC | inactive | 
CCOC(=O)CC(CC(=O)OCC)(OC(C)=O)C(=O)OCC | inactive | 
Fc1ccccc1[C@@H](F)COC1CCC(Nc2ncnc3[nH]ncc23)CC1 (stereo not given in full) |  | 23 µM (active)
CCOCCOCCOCCO | inactive | 
Cc1ccc(S(=O)(=O)O)cc1C | inactive | 
CCOCCO | inactive | 
CNCc1ccc(NC(=O)c2c[nH]c3c2C(=O)CCC3)cc1 | inactive | 
CC1=CC(=O)CC(C)(C)C1 | inactive | 
CC(C)CCCCCCCOC(=O)CCCCC(=O)OCCCCCCCC(C)C | inactive | 
CC/C(=C\C(=N/O)C(N)=O)C(C)[N+](=O)[O-] (stereo not given) | inactive | 
O=c1[nH]c2ccc(S(=O)CCN3CCC(Cc4ccc(F)cc4)CC3)cc2o1 (stereo not given) |  | 80 µM (active)
O=C(CCCCCCCCc1cccnc1)N1CCC(C=C(c2ccccc2)c2ccccc2)CC1 |  | 22.7 µM (active)
